In PubChem BioAssay AID1159580 (chemical genetic matrix, 2015):
Screen size: about 5,500 compounds; about 2,000 (36%) were called active. About 18% were inconclusive and are not listed. No stated cut-off is given here; in the data, active means normalized growth mostly below about 0.91 (no sharp cut-off); inconclusive means no clear call, values can overlap the other calls; inactive means mostly above about 0.92. Some of the results follow.

Assay: chemical genetic growth profiling, strain panel (AID 1159580);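 further: tested at 20 µM; growth read once vehicle control cultures reached saturation at 30 °C; 1 = growth at the plate median or of vehicle wells; lower values mean less growth of the strain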
Details: S. cerevisiae deletion strains, growth OD

Measured: normalized growth

CC(=O)OCC(=O)[C@@]1(O)CCC2C3CC[C@@H]4C[C@H](O)CC[C@]4(C)C3C(=O)C[C@@]21C (some centres not stated)
inactive: locus YAL021C, strain ccr4, hits give low values 1.02 | locus YAL026C, strain drs2, hits give low values 1.01 | locus YAL030W, strain snc1, hits give low values 1.02 | locus YBL061C, strain skt5, hits give low values 1.03 | locus YBR009C, strain hhf1, hits give low values 1.03 | locus YBR023C, strain chs3, hits give low values 1.02 | locus YBR171W, strain sec66, hits give low values 1.03 | locus YBR231C, strain swc5, hits give low values 1.02 | locus YBR279W, strain paf1, hits give low values 1.03 | locus YCL011C, strain gbp2, hits give low values 1.04 | locus YCL016C, strain dcc1, hits give low values 1.04 | locus YCL061C, strain MRC1, hits give low values 1.03 | locus YCL069W, strain vba3, hits give low values 1.01 | locus YCR088W, strain abp1, hits give low values 1.01 | locus YDL005C, strain med2, hits give low values 1.02 | locus YDL040C, strain nat1, hits give low values 1.02 | locus YDR001C, strain nth1, hits give low values 1.01 | locus YDR069C, strain doa4, hits give low values 1.02 | locus YDR137W, strain rgp1, hits give low values 1.06 | locus YDR159W, strain sac3, hits give low values 1.01 | locus YDR195W, strain ref2 0.988 | locus YDR297W, strain sur2, hits give low values 1.01 | locus YDR334W, strain swr1, hits give low values 1.01 | locus YDR335W, strain msn5, hits give low values 1.01 | locus YDR392W, strain spt3, hits give low values 0.983 | locus YEL003W, strain gim4, hits give low values 1.01 | locus YEL037C, strain rad23, hits give low values 1 | locus YEL061C, strain CIN8 (second series), hits give low values 1.01 | locus YER015W, strain faa2, hits give low values 1.01 | locus YER016W, strain bim1, hits give low values 1.02 | locus YER111C, strain swi4, hits give low values 1.02 | locus YER155C, strain BEM2 (second series), hits give low values 1.03 | locus YFR010W, strain ubp6, hits give low values 1.01 | locus YGL167C, strain pmr1, hits give low values 1.01 | locus YGL173C, strain kem1, hits give low values 1.03 | locus YGL227W, strain vid30, hits give low values 1.02 | locus YGL240W, strain doc1, hits give low values 1.03 | locus YGL253W, strain hxk2, hits give low values 1.01 | locus YHR013C, strain ard1, hits give low values 1.03 | locus YHR027C, strain rpn1, hits give low values 1.01 | locus YHR142W, strain chs7, hits give low values 1.02 | locus YJL092W, strain hpr5, hits give low values 1.01 | locus YJL095W, strain BCK1 (second series), hits give low values 1.02 | locus YJL115W, strain asf1, hits give low values 1.02 | locus YJL129C, strain trk1, hits give low values 1.05 | locus YJL154C, strain vps35, hits give low values 1.01 | locus YJL164C, strain tpk1, hits give low values 1.03 | locus YJL166W, strain qcr8, hits give low values 1.03 | locus YJL187C, strain SWE1, hits give low values 1.02 | locus YKL160W, strain elf1, hits give low values 1.03 | locus YKR026C, strain gcn3, hits give low values 1.01 | locus YKR091W, strain srl3, hits give low values 1.02 | locus YLL001W, strain dnm1, hits give low values 1.03 | locus YLL026W, hits give low values 1.02 | locus YLL041C, strain sdh2, hits give low values 1.01 | locus YLR027C, strain aat2, hits give low values 1.02 | locus YLR221C, strain rsa3, hits give low values 1.05 | locus YLR258W, strain gsy2, hits give low values 1.02 | locus YLR262C, strain YPT6 (second series), hits give low values 1.04 | locus YLR320W, strain mms22, hits give low values 1.07 | locus YLR342W, strain FKS1, hits give low values 1.01 | locus YLR357W, strain rsc2, hits give low values 1.03 | locus YLR370C, strain arc18, hits give low values 1.02 | locus YLR384C, strain iki3, hits give low values 1.02 | locus YML120C, strain ndi1, hits give low values 1.01 | locus YMR058W, strain fet3, hits give low values 1.01 | locus YMR125W, strain sto1, hits give low values 1.02 | locus YMR129W, hits give low values 1.01 | locus YMR205C, strain PFK2, hits give low values 1.03 | locus YMR231W, strain pep5, hits give low values 1.01 | locus YNL071W, strain lat1, hits give low values 1.02 | locus YNL209W, strain ssb2, hits give low values 1.02 | locus YNL248C, strain rpa49, hits give low values 1.01 | locus YNL322C, strain KRE1 (second series), hits give low values 1.03 | locus YNR049C, strain mso1, hits give low values 1.01 | locus YOR001W, strain rrp6, hits give low values 1.01 | locus YOR070C, strain gyp1, hits give low values 1.02 | locus YOR080W, strain dia2, hits give low values 1.02 | locus YOR083W, strain WHI5, hits give low values 1.04 | locus YOR106W, strain vam3, hits give low values 1.02 | locus YOR265W, strain rbl2, hits give low values 1.02 | locus YOR270C, strain vph1, hits give low values 1.03 | locus YOR290C, strain snf2, hits give low values 1 | locus YPL051W, strain arl3, hits give low values 1.02 | locus YPL078C, strain atp4, hits give low values 1.02 | locus YPL106C, strain sse1, hits give low values 1.07 | locus YPL240C, strain hsp82, hits give low values 1.02
